# Experimental data: PubChem BioAssay AID651780 (The Scripps Research Institute Molecular Screening Center, 2012)
# About 1,800 (75%) of roughly 2,400 compounds were called active. Cut-off read from the data, not from the text of the source: active = inhibition above about 22%; inactive = the rest. So high a share suggests a set chosen from earlier hits. The list is a sample of the results.
# Test: calcium response inhibition in counter-screen line – cell-based, fluorescence, counter-screen for hTAAR1 antagonist project (AID 651780);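 note: CHO-Ga16 host cells stimulated with ATP at an EC80 level; 0% = agonist EC80 plus vehicle and 100% = vehicle without agonist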
# Conditions: counterscreen cell line, antagonist mode, at 3 µM, active compounds read high
row,SMILES,inhibition
1,COC(=O)C1=C(c2ccccc2OCc2ccccc2)C[C@@H]2CC[C@H]1N2C(=O)NCc1ccc(OC)cc1,22.2% (active)
2,O=C1C2(Cl)C3(Cl)C4(Cl)C(Cl)(Cl)C5(Cl)C3(Cl)C1(Cl)C5(Cl)C24Cl (stereo not drawn),24.9% (active)
3,COC(=O)C1=C(c2ccc(F)cc2OCc2ccccc2)C[C@@H]2CC[C@H]1N2C(=O)NCc1ccc(OC)c(OC)c1,24.8% (active)
